# Data published in the supplement of paper PMC8728848.
# The full list was thinned out, with the strongest signals kept by preference.
# Assays:
# Assay in all cases: glycan array binding signal (z-score within array); higher = stronger binding
# Details in all cases: glycan notation: IUPAC condensed, linker removed
# [1] = molecular target: Fuc(a1-2)Gal(b1-3)GalNAc(b1-3)Gal(a1-4)Gal(b1-4)Glc
# Summary of the method: (§1)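 Glycan array data came from 3228 arrays in the Consortium for Functional Glycomics database, and only arrays with an available protein sequence were kept. Glycan names were put into IUPAC-condensed notation, and columns mapping to the same glycan were averaged. The binding signal is a within-array Z-score, averaged across arrays of one protein sequence run at different concentrations or buffers and across linkers. A negative Z-score can be read as non-binding.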
# [2] = molecular target: Fuc(a1-2)Gal(b1-3)[Fuc(a1-4)]GlcNAc(b1-3)[Gal(b1-4)GlcNAc(b1-6)]Gal(b1-4)Glc
# Summary of the method: as §1
# [3] = molecular target: Fuc(a1-2)Gal(b1-4)[Fuc(a1-3)]GlcNAc(b1-3)GalNAc
# Summary of the method: as §1
# [4] = molecular target: Fuc(a1-2)Gal6S(b1-4)Glc6S
# Summary of the method: as §1
# [5] = molecular target: Fuc(a1-2)[Gal(a1-3)]Gal(b1-4)GlcNAc(b1-2)Man
# Summary of the method: as §1
# [6] = molecular target: Fuc(a1-2)[Gal(a1-3)]Gal(b1-4)GlcNAc(b1-6)GalNAc
# Summary of the method: as §1
# [7] = molecular target: Fuc(a1-2)[Gal(a1-3)]Gal(b1-4)[Fuc(a1-3)]GlcNAc(b1-3)GalNAc
# Summary of the method: as §1
# [8] = molecular target: Fuc(a1-3)[GalNAc(b1-4)]GlcNAc
# Summary of the method: as §1
# [9] = molecular target: Gal(a1-3)Gal(b1-4)GlcNAc(b1-2)Man
# Summary of the method: as §1
# [10] = molecular target: Gal(a1-3)Gal(b1-4)[Fuc(a1-3)]GlcNAc(b1-2)Man(a1-3)[Gal(a1-3)Gal(b1-4)[Fuc(a1-3)]GlcNAc(b1-2)Man(a1-6)]Man(b1-4)GlcNAc(b1-4)GlcNAc
# Summary of the method: as §1
# [11] = molecular target: Gal(b1-3)GlcNAc(a1-6)Gal(b1-4)GlcNAc
# Summary of the method: as §1
# [12] = molecular target: Gal(b1-3)GlcNAc(b1-6)GalNAc
# Summary of the method: as §1
# [13] = molecular target: Gal(b1-3)[Fuc(a1-4)]GlcNAc
# Summary of the method: as §1
# [14] = molecular target: Gal(b1-4)GlcNAc(b1-3)Gal(b1-4)GlcNAc(b1-2)Man(a1-3)[Gal(b1-4)GlcNAc(b1-3)Gal(b1-4)GlcNAc(b1-2)Man(a1-6)]Man(b1-4)GlcNAc(b1-4)GlcNAc
# Summary of the method: as §1
# [15] = molecular target: Gal(b1-4)GlcNAc(b1-3)Gal(b1-4)GlcNAc(b1-2)[Gal(b1-4)GlcNAc(b1-3)Gal(b1-4)GlcNAc(b1-6)]Man(a1-6)[Gal(b1-4)GlcNAc(b1-3)Gal(b1-4)GlcNAc(b1-2)Man(a1-3)]Man(b1-4)GlcNAc(b1-4)[Fuc(a1-6)]GlcNAc
# Summary of the method: as §1
# [16] = molecular target: Gal(b1-4)GlcNAc(b1-3)Gal(b1-4)GlcNAc(b1-3)Gal(b1-4)GlcNAc(b1-2)Man(a1-3)[Gal(b1-4)GlcNAc(b1-3)Gal(b1-4)GlcNAc(b1-3)Gal(b1-4)GlcNAc(b1-2)Man(a1-6)]Man(b1-4)GlcNAc(b1-4)GlcNAc
# Summary of the method: as §1
# [17] = molecular target: Gal(b1-4)GlcNAc(b1-3)Gal(b1-4)GlcNAc(b1-3)Gal(b1-4)GlcNAc(b1-2)[Gal(b1-4)GlcNAc(b1-3)Gal(b1-4)GlcNAc(b1-3)Gal(b1-4)GlcNAc(b1-6)]Man(a1-6)[Gal(b1-4)GlcNAc(b1-3)Gal(b1-4)GlcNAc(b1-3)Gal(b1-4)GlcNAc(b1-2)Man(a1-3)]Man(b1-4)GlcNAc(b1-4)[Fuc(a1-6)]GlcNAc
# Summary of the method: as §1
# [18] = molecular target: Gal(b1-4)GlcNAc(b1-3)Gal(b1-4)GlcNAc(b1-3)[Gal(b1-4)GlcNAc(b1-3)Gal(b1-4)GlcNAc(b1-6)]GalNAc
# Summary of the method: as §1
# [19] = molecular target: Gal(b1-4)GlcNAc(b1-3)Gal(b1-4)GlcNAc(b1-6)[Gal(b1-3)]GalNAc
# Summary of the method: as §1
# [20] = molecular target: Gal(b1-4)GlcNAc(b1-3)[Gal(b1-4)GlcNAc(b1-6)]GalNAc
# Summary of the method: as §1
# [21] = molecular target: Gal(b1-4)GlcNAc(b1-6)Gal(b1-4)GlcNAc(b1-6)GalNAc
# Summary of the method: as §1
# GalNAc(a1-3)GalNAc = molecular target: GalNAc(a1-3)GalNAc
# Summary of the method: as §1
# GalNAc(b1-3)Gal = molecular target: GalNAc(b1-3)Gal
# Summary of the method: as §1
# GalNAc3S(b1-4)GlcNAc3S = molecular target: GalNAc3S(b1-4)GlcNAc3S
# Summary of the method: as §1
# Glc(a1-4)Glc = molecular target: Glc(a1-4)Glc
# Summary of the method: as §1
# [22] = molecular target: GlcNAc(b1-3)Gal(b1-4)GlcNAc(b1-3)Gal(b1-4)GlcNAc(b1-2)Man(a1-3)[GlcNAc(b1-3)Gal(b1-4)GlcNAc(b1-3)Gal(b1-4)GlcNAc(b1-2)Man(a1-6)]Man(b1-4)GlcNAc(b1-4)GlcNAc
# Summary of the method: as §1
# [23] = molecular target: GlcNAc(b1-3)Gal(b1-4)GlcNAc(b1-3)Gal(b1-4)GlcNAc(b1-2)[GlcNAc(b1-3)Gal(b1-4)GlcNAc(b1-3)Gal(b1-4)GlcNAc(b1-6)]Man(a1-6)[GlcNAc(b1-3)Gal(b1-4)GlcNAc(b1-3)Gal(b1-4)GlcNAc(b1-2)Man(a1-3)]Man(b1-4)GlcNAc(b1-4)[Fuc(a1-6)]GlcNAc
# Summary of the method: as §1
# [24] = molecular target: GlcNAc(b1-3)Gal(b1-4)GlcNAc(b1-3)Gal(b1-4)GlcNAc(b1-3)Gal(b1-4)GlcNAc(b1-3)Gal(b1-4)GlcNAc(b1-2)Man(a1-3)[GlcNAc(b1-3)Gal(b1-4)GlcNAc(b1-3)Gal(b1-4)GlcNAc(b1-3)Gal(b1-4)GlcNAc(b1-3)Gal(b1-4)GlcNAc(b1-2)Man(a1-6)]Man(b1-4)GlcNAc(b1-4)[Fuc(a1-6)]GlcNAc
# Summary of the method: as §1
# [25] = molecular target: GlcNAc(b1-3)Gal(b1-4)GlcNAc(b1-6)[Gal(b1-3)]GalNAc
# Summary of the method: as §1
# GlcNAc(b1-3)GalNAc = molecular target: GlcNAc(b1-3)GalNAc
# Summary of the method: as §1
binder,measurement,setting,value
"ECA (Erythrina cristagalli), P83410 (protein) VETISFSFSEFEPGNDNLTLQGAALITQSGVLQLTKINQNGMPAWDSTGRTLYTKPVHMWDSTTGTVASFETRFSFSIEQPYTRPLPADGLVFFMGPTKSKPAQGYGYLGVFNNSKQDNSYQTLAVEFDTFSNPWDPPQVPHIGIDVNSIRSIKTQPFQLDNGQVANVVIKYDAPSKILHVVLVYPSSGAIYTIAEIVDVKQVLPDWVDVGLSGATGAQRDAAETHDVYSWSFQASLPE",glycan array binding signal (z-score),[1],-0.125
same,glycan array binding signal (z-score),[2],-0.309
same,glycan array binding signal (z-score),[3],0.542
same,glycan array binding signal (z-score),[4],-0.123
same,glycan array binding signal (z-score),[5],-0.485
same,glycan array binding signal (z-score),[6],-0.455
same,glycan array binding signal (z-score),[7],-0.399
same,glycan array binding signal (z-score),[8],-0.226
same,glycan array binding signal (z-score),[9],-0.517
same,glycan array binding signal (z-score),[10],10.5
same,glycan array binding signal (z-score),[11],-0.325
same,glycan array binding signal (z-score),[12],-0.491
same,glycan array binding signal (z-score),[13],-0.234
same,glycan array binding signal (z-score),[14],3.88
same,glycan array binding signal (z-score),[15],0.699
same,glycan array binding signal (z-score),[16],4.58
same,glycan array binding signal (z-score),[17],1.81
same,glycan array binding signal (z-score),[18],4.2
same,glycan array binding signal (z-score),[19],4.88
same,glycan array binding signal (z-score),[20],5.59
same,glycan array binding signal (z-score),[21],5.39
same,glycan array binding signal (z-score),GalNAc(a1-3)GalNAc,-0.186
same,glycan array binding signal (z-score),GalNAc(b1-3)Gal,-0.272
same,glycan array binding signal (z-score),GalNAc3S(b1-4)GlcNAc3S,-0.509
same,glycan array binding signal (z-score),Glc(a1-4)Glc,-0.148
same,glycan array binding signal (z-score),[22],3.72
same,glycan array binding signal (z-score),[23],3.4
same,glycan array binding signal (z-score),[24],0.151
same,glycan array binding signal (z-score),[25],-0.412
same,glycan array binding signal (z-score),GlcNAc(b1-3)GalNAc,-0.366
